According to PubChem BioAssay (NCATS):
Where “and” joins values, the source holds several entries; their conditions need not be identical. Equal values may be shown once. Records with an inconclusive call do not appear. Unmarked numbers belong to inactive results. Calls of active or inactive are those of the source. Calls follow the shape of the dose curve; as a rule, active = well fitted curve in the direction sought with a large enough effect; inconclusive = small, poorly fitted or top-dose-only effect, or another doubt; inactive = no such curve, though single readings can be large; an effect the other way counts as inactive or inconclusive. Peptide text beside a SMILES is read from it. * marks the point of attachment. Cbz = O=C(OCc1ccccc1)*

What was measured:
[1] = Viability qHTS for spleen associated tyrosine kinase inhibitor (SYKi) naive MV4-11 cells (AID 1963823); also: nearly all actives have a fitted effect of over 40% in size
Outline: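 qHTS, SYK inhibitor-naive MV4-11; 500 cells/well; 72 hr compound exposure, 37 C; CellTiter-Glo added, 10 min RT; luminescence read.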

[2] = Viability qHTS for spleen associated tyrosine kinase inhibitor (SYKi) drug resistant MV4-11 cells (AID 1963824); also: nearly all actives have a fitted effect of over 35% in size
Outline: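 CellTiter-Glo luminescence, read 10 min after reagent addition, reports viability after a 72 hr compound exposure. Cells are an MV4-11 line made resistant to SYK inhibition, seeded at 500 per well onto compound-containing plates.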

[3] = Quantitative highthroughput screen to assess conditional lethalithy of NOMO1 cells grown in RPMI1640 with untreated serum (RPMI+s) (AID 1963876); also: nearly all actives have a fitted effect of over 35% in size;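 as to Viability: 100% = DMSO wells and 0% = empty wells without cells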
Outline: (§1)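 Each medium arm—HPLM with 10% dialyzed FBS, or RPMI1640 with 5 mM glucose and 10% untreated or dialyzed FBS—was screened against an 11-point, 3-fold compound titration for 48 h at 37 °C, with CellTiter-Glo luminescence as endpoint.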

[4] = Quantitative highthroughput screen to assess conditional lethalithy of NOMO1 cells grown in RPMI1640 with dialyzed fetal bovine serum (RPMI+ds) (AID 1963877); also: nearly all actives have a fitted effect of over 30% in size;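 as to Viability: series mostly up to about 46 µM; 100% = DMSO control wells and 0% = empty wells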
Outline: as §1

[5] = Quantitative highthroughput screen to assess conditional lethalithy of P12 Ichikawa cells grown in Human Plasma-Like Medium with dialyzed fetal bovine serum (HPLM+ds) (AID 1963879); conditions: Potency: viability; also: nearly all actives have a fitted effect of over 35% in size; as to Viability: series mostly up to about 46 µM
Outline: as §1

[6] = Quantitative highthroughput screen to assess conditional lethalithy of P12 Ichikawa cells grown in RPMI1640 with dialyzed fetal bovine serum (RPMI+ds) (AID 1963880); conditions: Potency: P12-Ichikawa viability; also: nearly all actives have a fitted effect of over 35% in size;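 as to Viability: 100% = DMSO wells and 0% = empty wells on each plate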
Outline: as §1

[7] = Quantitative highthroughput screen to assess conditional lethalithy of P12 Ichikawa cells grown in RPMI1640 with untreated serum (RPMI+s) (AID 1963881); conditions: Potency: viability; also: nearly all actives have a fitted effect of over 35% in size;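 as to Viability: series mostly up to about 46 µM; 100% = DMSO wells and 0% = empty wells without cells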
Outline: as §1

[8] = Quantitative highthroughput screen to assess conditional lethalithy of SEM cells grown in Human Plasma-Like Medium with dialyzed fetal bovine serum (HPLM+ds) (AID 1963882); also: nearly all actives have a fitted effect of over 35% in size; as to Viability: series mostly up to about 46 µM
Outline: as §1

[9] = Quantitative highthroughput screen to assess conditional lethalithy of SEM cells grown in RPMI1640 with unreated serum (RPMI+s) (AID 1963883); also: nearly all actives have a fitted effect of over 35% in size;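 as to Viability: 100% = DMSO wells and 0% = empty wells without cells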
Outline: as §1

[10] = Quantitative highthroughput screen to assess conditional lethalithy of SEM cells grown in RPMI1640 with dialyzed fetal bovine serum (RPMI+ds) (AID 1963884); also: nearly all actives have a fitted effect of over 35% in size;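 as to Viability: series mostly up to about 46 µM; 100% = DMSO control wells and 0% = empty wells without cells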
Outline: as §1

[11] = Cellular viability qHTS for adrenocortical cancer (ACC) cell line SW-13 (AID 1963989); conditions: SW-13 ACC cells viability, CellTiter-Glo, 48 h; activity (max response): active compounds read low; also: nearly all actives have a fitted effect of over 65% in size;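 as to activity (max response): cells grown in serum-free medium with ITS supplement; % is scaled to controls: 0 for no effect and ±100 for the full control effect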
Outline: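 Viability was read as CellTiter-Glo luminescence after 48 h compound treatment (up to 46 uM final) of SW-13 cells grown serum-free; titration curves were fit with a four-parameter logistic model to give IC50 and efficacy.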

[12] = Cellular viability qHTS for adrenocortical cancer (ACC) cell line NCI-H295R (AID 1963990); also: nearly all actives have a fitted effect of over 60% in size
Outline: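 CellTiter-Glo ATP luminescence, read 48 h after compound addition, measured viability of NCI-H295R adrenocortical cells grown serum-free with ITS. Final concentrations spanned up to 46 uM. Data normalized to DMSO and doxorubicin, fitted for IC50 and maximal response.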

[13] = Quantitative highthroughput screen to assess conditional lethalithy of NOMO1 cells grown in Human Plasma-Like Medium with dialyzed fetal bovine serum (HPLM+ds) (AID 1963878); also: nearly all actives have a fitted effect of over 35% in size;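 as to Viability: 100% = DMSO wells and 0% = empty wells on each plate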
Outline: as §1
Potency is read from the fitted curve at half-maximal effect.

Row | SMILES | Potency [1] | Potency [2] | Potency [3] | Potency [4] | Potency [5] | Potency [6] | Potency [7] | Potency [8] | Potency [9] | Potency [10] | activity (max response) [11] | Potency [12] | Potency [11] | Potency [13]
1 | C=C1C(=O)OC(CCCCCCCC)C1C(=O)O (centres undefined) | inactive | inactive | inactive | inactive | inactive | inactive | inactive | inactive | inactive | inactive | -7.15% | inactive |  | 
2 | COc1ccc2nc3cc(Cl)ccc3c(Nc3cc(CN4CCCC4)c(O)c(CN4CCCC4)c3)c2n1 | 742 nM (active) | 1.05 µM (active) | inactive | inactive | inactive | inactive |  | 16600 nM (active) |  |  |  | 5620 nM (active) | 12600 nM (active) | 
3 | Nc1[nH]c(=O)ncc1F | inactive | inactive | inactive | inactive | inactive | inactive | inactive | inactive | inactive | inactive | 6.88% | inactive |  | 
4 | O=C(CCN1CCN(C(=O)OCc2cc(Cl)cc(Cl)c2)CC1)c1ccc2[nH]c(=O)oc2c1 | 20.6 µM (active) and 8.33 µM (active) | 16.6 µM (active) | inactive | inactive |  |  |  |  |  |  | -15.7% |  |  | inactive
5 | O=C(c1ccc(F)cc1)N1CCC[C@H](c2nc(-c3ccc(F)cc3)no2)C1 | 20900 nM (active) | 11.8 µM (active) | inactive | inactive |  |  |  | inactive | inactive | inactive | -11.7% | inactive |  | inactive
6 | CC(=O)CC(c1ccccc1)c1c(O)c2ccccc2oc1=O (centres undefined) | inactive | inactive | inactive | inactive | inactive | inactive |  | inactive | inactive | inactive | -5.83% and 0.968% | inactive |  | 
7 | O=C1NC(=O)C(c2cnc3ccccn23)=C1c1cn2c3c(cccc13)CN(C(=O)N1CCOCC1)CC2 | 231 nM (active) | 0.092 µM (active) | inactive | inactive |  |  |  | 6.6 nM (active) |  |  |  | inactive |  | inactive
8 | Nc1nc2c(ncn2COC(CO)CO)c(=O)[nH]1 | inactive | inactive | 26400 nM (active) | 26400 nM (active) |  |  |  | 23500 nM (active) | 20900 nM (active) |  | 8.16% and -8.2% | inactive |  | 23500 nM (active)
9 | COc1cc(C)c(Sc2cnc(NC(=O)c3ccc(CNC(C)C(C)C)cc3)s2)cc1C(=O)N1CCN(C(C)=O)CC1 (centres undefined) | 5.25 µM (active) and 5.17 µM (active) | 7.42 µM (active) and 8.2 µM (active) | inactive | inactive | inactive |  | inactive | 7430 nM (active) |  | 5260 nM (active) |  | 7940 nM (active) | 17800 nM (active) | 
10 | COc1cccc2c1C(=O)c1c(O)c3c(c(O)c1C2=O)C[C@@](O)(C(=O)CO)C[C@@H]3O[C@H]1C[C@H](N)[C@@H](O)[C@H](C)O1 | 66.1 nM (active) | 0.0525 µM (active) | 2960 nM (active) |  | 2960 nM (active) | 2960 nM (active) | 2960 nM (active) | 2640 nM (active) | 1480 nM (active) | 2640 nM (active) |  | 8910 nM (active) | 1120 nM (active) | 3320 nM (active)
11 | CC(C)C[C@@H](C=O)NC(=O)[C@H](CC(C)C)NC(=O)[C@H](CC(C)C)NC(=O)OCc1ccccc1 (Cbz-Leu-Leu-Leu-aldehyde) | 833 nM (active) | 1.05 µM (active) | 743 nM (active) |  | 2960 nM (active) | 2640 nM (active) | 1180 nM (active) | 662 nM (active) | 332 nM (active) | 743 nM (active) |  | 1260 nM (active) | 794 nM (active) | 1480 nM (active)
12 | CON(C)C(=O)N1N=C(c2cc(F)ccc2F)S[C@@]1(CCCN)c1ccccc1 | 9.2 nM (active) | 10.3 nM (active) and 3.3 nM (active) | 20.9 nM (active) | 23.4 nM (active) | 26.3 nM (active) |  | 20.9 nM (active) | 5.2 nM (active) | 11.7 nM (active) |  |  | 56.2 nM (active) | 14.1 nM (active) | 
13 | C[C@@H]1COC(Nc2ccc3ncnc(Nc4ccc(OCc5nccs5)c(Cl)c4)c3c2)=N1 | 4110 nM (active) | 2.91 µM (active) | inactive | inactive |  | 18700 nM (active) |  |  |  |  |  |  | 15800 nM (active) | 
14 | CC(C)(C)c1nc(-c2cccc(NS(=O)(=O)c3c(F)cccc3F)c2F)c(-c2ccnc(N)n2)s1 | 1840 nM (active) | 16.6 µM (active) | 11800 nM (active) |  | inactive | 743 nM (active) | 2960 nM (active) | inactive |  |  |  |  |  | 2960 nM (active)
